Source: PubChem BioAssay (NCATS)
Inconclusive results are not listed. Values without a mark were called inactive. Activity calls are given as the source filed them. Calls follow the shape of the dose curve; as a rule, active = well fitted curve in the direction sought with a large enough effect; inconclusive = small, poorly fitted or top-dose-only effect, or another doubt; inactive = no such curve, though single readings can be large; an effect the other way counts as inactive or inconclusive.

Legend:
[1] = Primary redox qHTS assay for identification of artifact compounds. (AID 1845223)
Outline: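 Amplex Red (25 uM) and HRP (250 mU/mL) in HBSS, with compounds for 15 min, then 250 uM DTT for 30 min, room temperature, dark. Fluorescence 525/598 nm read; normalized to DMSO and 10 uM DA3003; Hill fit.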

[2] = Quantitative High-Throughput drug screen in 47 multiple myeloma cell lines against the NCATS MIPE library collection: FR4_PLB cell viability assay (AID 1918924; also: potency is read from the fitted curve at half-maximal effect; nearly all actives have a fitted effect of over 35% in size)
Outline: (§1)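 Myeloma cell lines, 500 cells per well, exposed to MIPE 4.0 library compounds for 48 h at 37C, 5% CO2. Viability from ATP by CellTiter-Glo luminescence; normalised to DMSO (100%) and media-only (0%) wells.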

[3] = Quantitative High-Throughput drug screen in 47 multiple myeloma cell lines against the NCATS MIPE library collection: Delta47_JCRB cell viability assay (AID 1918925; also: potency is read from the fitted curve at half-maximal effect; nearly all actives have a fitted effect of over 45% in size)
Outline: (§2)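 CellTiter-Glo ATP luminescence gave viability after 48 h compound treatment at 37C of 500 multiple myeloma cells per well. Normalisation used DMSO-only wells as 100% and media-only wells as 0% viability; primary qHTS of approved and investigational drugs.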

[4] = Quantitative High-Throughput drug screen in 47 multiple myeloma cell lines against the NCATS MIPE library collection: EJM_DSMZ cell viability assay (AID 1918926; also: potency is read from the fitted curve at half-maximal effect; nearly all actives have a fitted effect of over 30% in size)
Outline: as §2

[5] = Quantitative High-Throughput drug screen in 47 multiple myeloma cell lines against the NCATS MIPE library collection: AMO1_DSMZ cell viability assay (AID 1918927; also: potency is read from the fitted curve at half-maximal effect; nearly all actives have a fitted effect of over 30% in size)
Outline: as §2

[6] = Quantitative High-Throughput drug screen in 47 multiple myeloma cell lines against the NCATS MIPE library collection: ARD_JJKsccE7 cell viability assay (AID 1918929; also: potency is read from the fitted curve at half-maximal effect)
Outline: as §2

[7] = Quantitative High-Throughput drug screen in 47 multiple myeloma cell lines against the NCATS MIPE library collection: Karpas620_DSMZ cell viability assay (AID 1918959); also: nearly all actives have a fitted effect of over 30% in size; also: potency is read from the fitted curve at half-maximal effect
Outline: as §1

[8] = Quantitative High-Throughput drug screen in 47 multiple myeloma cell lines against the NCATS MIPE library collection: KMM1_JCRB cell viability assay (AID 1918960); also: potency is read from the fitted curve at half-maximal effect; nearly all actives have a fitted effect of over 30% in size
Outline: (§3)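 Here, 48 h treatment with MIPE 4.0 agents at 37 °C preceded an ATP luminescence read. Plating density was 500 cells per well.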

[9] = Quantitative High-Throughput drug screen in 47 multiple myeloma cell lines against the NCATS MIPE library collection: Karpas417_ECACC cell viability assay (AID 1918961); settings: Karpas417 myeloma viability, CellTiter-Glo ATP luminescence, 48 h; viability (% of DMSO): at 45.8 µM (top of the series); also: potency is read from the fitted curve at half-maximal effect
Outline: as §1

[10] = Quantitative High-Throughput drug screen in 47 multiple myeloma cell lines against the NCATS MIPE library collection: JIM1_ECACC cell viability assay (AID 1918964; also: potency is read from the fitted curve at half-maximal effect)
Outline: as §2

[11] = Quantitative High-Throughput drug screen in 47 multiple myeloma cell lines against the NCATS MIPE library collection: INA6_PLB cell viability assay (AID 1918965; also: potency is read from the fitted curve at half-maximal effect; nearly all actives have a fitted effect of over 55% in size)
Outline: as §1

[12] = Quantitative High-Throughput drug screen in 47 multiple myeloma cell lines against the NCATS MIPE library collection: JJN3_DSMZ cell viability assay (AID 1918966; also: potency is read from the fitted curve at half-maximal effect; nearly all actives have a fitted effect of over 50% in size)
Outline: as §2

[13] = Quantitative High-Throughput drug screen in 47 multiple myeloma cell lines against the NCATS MIPE library collection: H1112_PLB cell viability assay (AID 1918967)
Outline: as §2

[14] = Quantitative High-Throughput drug screen in 47 multiple myeloma cell lines against the NCATS MIPE library collection: KMS27_JCRB cell viability assay (AID 1918970); also: nearly all actives have a fitted effect of over 30% in size; also: potency is read from the fitted curve at half-maximal effect
Outline: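 Viability inhibition screen, 48 h compound exposure, luminescent ATP read-out.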

[15] = Quantitative High-Throughput drug screen in 47 multiple myeloma cell lines against the NCATS MIPE library collection: KMS12BM_JCRB cell viability assay (AID 1918971); also: potency is read from the fitted curve at half-maximal effect; nearly all actives have a fitted effect of over 35% in size
Outline: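 Inhibition of cell viability is measured here. Each line was plated at 500 cells per well, treated with MIPE 4.0 drugs, kept 48 hours at 37C, then assayed for ATP content by CellTiter-Glo luminescence.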

[16] = Quantitative High-Throughput drug screen in 47 multiple myeloma cell lines against the NCATS MIPE library collection: KMS12PE_JCRB cell viability assay (AID 1918972); also: nearly all actives have a fitted effect of over 30% in size; also: potency is read from the fitted curve at half-maximal effect
Outline: as §1

[17] = Quantitative High-Throughput drug screen in 47 multiple myeloma cell lines against the NCATS MIPE library collection: KHM11_PLB cell viability assay (AID 1918962); also: potency is read from the fitted curve at half-maximal effect; nearly all actives have a fitted effect of over 35% in size
Outline: as §1

[18] = Quantitative High-Throughput drug screen in 47 multiple myeloma cell lines against the NCATS MIPE library collection: JIM3_ECACC cell viability assay (AID 1918963; also: potency is read from the fitted curve at half-maximal effect; nearly all actives have a fitted effect of over 35% in size)
Outline: as §1

[19] = Quantitative High-Throughput drug screen in 47 multiple myeloma cell lines against the NCATS MIPE library collection: Karpas25_ECACC cell viability assay (AID 1918968)
Outline: as §2

[20] = Quantitative High-Throughput drug screen in 47 multiple myeloma cell lines against the NCATS MIPE library collection: ARP1_JJKsccF8 cell viability assay (AID 1918928; also: potency is read from the fitted curve at half-maximal effect; nearly all actives have a fitted effect of over 40% in size)
Outline: as §3

## O=C(O)c1ccc2c(c1)nc(Nc1cccc(Cl)c1)c1ccncc12
[1]
  Potency: inactive
[2]
  Potency: 5260 nM (active)
[3]
  Potency: 4180 nM (active)
[4]
  Potency: 9350 nM (active)
[5]
  Potency: 5900 nM (active)
[6]
  Potency: 8330 nM (active)
[7]
  Potency: 4180 nM (active)
[8]
  Potency: 4690 nM (active)
[9]
  Potency: 935 nM (active)
[10]
  Potency: 6620 nM (active)
[11]
  Potency: 1660 nM (active)
[12]
  Potency: 9350 nM (active)
[13]
  Potency: 6620 nM (active)
[14]
  Potency: 1660 nM (active)
[15]
  Potency: 10500 nM (active)
[16]
  Potency: 5260 nM (active)

## CCN(CC)CCNC(=O)c1ccc2nc(-c3ccccc3)c(-c3ccc(CN4CCC(n5c(=O)[nH]c6ccccc65)CC4)cc3)nc2c1
[1]
  Potency: inactive
[2]
  Potency: 14800 nM (active)
[3]
  Potency: 662 nM (active)
[4]
  Potency: 18700 nM (active)
[5]
  Potency: 1050 nM (active)
[6]
  Potency: 2640 nM (active)
[7]
  Potency: 935 nM (active)
[8]
  Potency: 1660 nM (active)
[9]
  Potency: 1050 nM (active)
[17]
  Potency: 332 nM (active)
[18]
  Potency: 935 nM (active)
[10]
  Potency: 833 nM (active)
[11]
  Potency: 296 nM (active)
[12]
  Potency: 20900 nM (active)
[13]
  Potency: 833 nM (active)
[19]
  Potency: 332 nM (active)
[14]
  Potency: 418 nM (active)
[15]
  Potency: 16600 nM (active)
[16]
  Potency: 833 nM (active)

## O=C(Nc1cn[nH]c1-c1nc2ccc(CN3CCOCC3)cc2[nH]1)NC1CC1
[1]
  Potency: inactive
[2]
  Potency: 2350 nM (active)
[3]
  Potency: 1480 nM (active)
[4]
  Potency: 1870 nM (active)
[20]
  Potency: 4180 nM (active)
[6]
  Potency: 3720 nM (active)
[7]
  Potency: 5260 nM (active)
[8]
  Potency: 2960 nM (active)
[17]
  Potency: 1480 nM (active)
[18]
  Potency: 1180 nM (active)
[10]
  Potency: 2090 nM (active)
[11]
  Potency: 148 nM (active)
[12]
  Potency: 1870 nM (active)
[13]
  Potency: 3320 nM (active)
[14]
  Potency: 3320 nM (active)
[15]
  Potency: 5900 nM (active)

## Cc1ccc(C(=O)Nc2ccc(CN3CCN(C)CC3)c(C(F)(F)F)c2)cc1C#Cc1cnc2cccnn12
[1]
  Potency: inactive
[2]
  Potency: 1480 nM (active)
[3]
  Potency: 662 nM (active)
[4]
  Potency: 2640 nM (active)
[5]
  Potency: 2960 nM (active)
[6]
  Potency: 14800 nM (active)
[7]
  Potency: 5260 nM (active)
[8]
  Potency: 2090 nM (active)
[9]
  Potency: 469 nM (active)
[17]
  Potency: 662 nM (active)
[18]
  Potency: 1870 nM (active)
[11]
  Potency: 332 nM (active)
[12]
  Potency: 2640 nM (active)
[13]
  Potency: 2090 nM (active)
[19]
  Potency: 935 nM (active)
[14]
  Potency: 2640 nM (active)
[15]
  Potency: 2960 nM (active)
[16]
  Potency: 833 nM (active)

## COC(=O)Nc1ccc(-c2nc(N3CCOCC3)c3cnn(C4CCN(Cc5cccnc5)CC4)c3n2)cc1
[1]
  Potency: inactive
[2]
  Potency: 46.9 nM (active)
[3]
  Potency: 93.5 nM (active)
[4]
  Potency: 1480 nM (active)
[7]
  Potency: inactive
[17]
  Potency: 59 nM (active)
[18]
  Potency: 1180 nM (active)
[11]
  Potency: 46.9 nM (active)
[12]
  Potency: 743 nM (active)
[13]
  Potency: 26400 nM (active)
[14]
  Potency: inactive
[15]
  Potency: 1050 nM (active)
[16]
  Potency: inactive

## O=C(Nc1cc(C(F)(F)F)cc(C(F)(F)F)c1)c1cc(Cl)ccc1O
[1]
  Potency: inactive
[2]
  Potency: 1320 nM (active)
[3]
  Potency: 1870 nM (active)
[4]
  Potency: 1480 nM (active)
[6]
  Potency: 209 nM (active)
[7]
  Potency: 833 nM (active)
[8]
  Potency: 132 nM (active)
[9]
  Potency: 590 nM (active)
[18]
  Potency: 662 nM (active)
[10]
  Potency: 1050 nM (active)
[11]
  Potency: 1660 nM (active)
[12]
  Potency: 1870 nM (active)
[13]
  Potency: 1870 nM (active)
[19]
  Potency: 372 nM (active)
[14]
  Potency: 833 nM (active)
[15]
  Potency: 833 nM (active)
[16]
  Potency: 526 nM (active)

## CCOC(=O)C1=C(C)NC2=C(C(=O)CC(C)(C)C2)C1c1ccc(-c2ccccc2)cc1 (centres undefined)
[1]
  Potency: inactive
[2]
  Potency: 20900 nM (active)
[3]
  Potency: 14800 nM (active)
[20]
  Potency: 23500 nM (active)
[11]
  Potency: 26400 nM (active)
[12]
  Potency: 18700 nM (active)
[15]
  Potency: 23500 nM (active)

## COc1c(OCCCN2CCOCC2)ccc2c3n(c(=NC(=O)c4cnc(N)nc4)nc12)CCN3
[1]
  redox activity (% of DA3003): -6.72% [at 11.5 µM]
[2]
  Potency: 2880 nM (active)
[3]
  Potency: 182 nM (active)
[5]
  Potency: 512 nM (active)
[20]
  Potency: 28.8 nM (active)
[6]
  Potency: 14.4 nM (active)
[7]
  Potency: 102 nM (active)
[8]
  Potency: 12.9 nM (active)
[9]
  Potency: 8.1 nM (active)
[10]
  Potency: 7.2 nM (active)
[11]
  Potency: 6450 nM (active)
[12]
  Potency: 3230 nM (active)
[19]
  Potency: 57.5 nM (active)
[14]
  Potency: 45.7 nM (active)
[15]
  Potency: 5750 nM (active)
[16]
  Potency: 72.4 nM (active)

## COc1cc2c(NC3CCN(C(C)C)CC3)nc(C3CCCCC3)nc2cc1OCCCN1CCCC1
[1]
  Potency: inactive
[2]
  Potency: 7430 nM (active)
[3]
  Potency: 4690 nM (active)
[4]
  Potency: 10500 nM (active)
[20]
  Potency: 7430 nM (active)
[7]
  Potency: 8330 nM (active)
[8]
  Potency: 23500 nM (active)
[17]
  Potency: 4690 nM (active)
[18]
  Potency: 8330 nM (active)
[10]
  Potency: 23500 nM (active)
[11]
  Potency: 3720 nM (active)
[12]
  Potency: 13200 nM (active)
[13]
  Potency: 9350 nM (active)
[19]
  Potency: 7430 nM (active)
[14]
  Potency: 7430 nM (active)
[15]
  Potency: 7430 nM (active)
[16]
  Potency: 6620 nM (active)

## Cc1cc(N2CCOCC2)cc2[nH]c(-c3c(NC[C@@H](O)c4cccc(Cl)c4)cc[nH]c3=O)nc12
[1]
  Potency: inactive
[2]
  Potency: 23500 nM (active)
[3]
  Potency: 66.2 nM (active)
[4]
  Potency: 235 nM (active)
[20]
  Potency: 5260 nM (active)
[7]
  Potency: 418 nM (active)
[8]
  Potency: 52.6 nM (active)
[18]
  Potency: 132 nM (active)
[11]
  Potency: 296 nM (active)
[12]
  Potency: 1480 nM (active)
[13]
  Potency: 166 nM (active)
[19]
  Potency: 83.3 nM (active)
[14]
  Potency: 332 nM (active)
[15]
  Potency: 16600 nM (active)
[16]
  Potency: 7430 nM (active)
